Bioassay records as filed in PubChem BioAssay.
CHT allo act: allosterically activates the human high affinity choline transporter | Q9GZV3 | CHT-expressing cells, membrane potential dye, choline EC20; active compounds read high; LV-AA mutant CHT in HEK293 cells | B-score at 10 µM | hit rate 0.49% among 310,000 | AID 488977;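 active means initial fluorescence not abnormally high and integrated response B-score, plate-corrected, over 3 SD above library mean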
PKA-R2B activ: PKA-R2B complex activation. PKA-R2B holoenzyme dissociation, Cy5-IP20 fluorescence polarization; R2B truncated from residue 108, S112A mutant; 0% DMSO only, 100% 113 µM cGMP. activation, % at 11.4 µM. P22694+P31323. hit rate 0.079% among 340,000;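 active means activation above a cutoff set at the mean over all compounds plus 3 SD, cut at about 18% in these data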;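 further: higher means more holoenzyme dissociation and a rise in polarization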
Target sequence (P31323 whole entry, looked up, other chains not shown, the tested form may be a part): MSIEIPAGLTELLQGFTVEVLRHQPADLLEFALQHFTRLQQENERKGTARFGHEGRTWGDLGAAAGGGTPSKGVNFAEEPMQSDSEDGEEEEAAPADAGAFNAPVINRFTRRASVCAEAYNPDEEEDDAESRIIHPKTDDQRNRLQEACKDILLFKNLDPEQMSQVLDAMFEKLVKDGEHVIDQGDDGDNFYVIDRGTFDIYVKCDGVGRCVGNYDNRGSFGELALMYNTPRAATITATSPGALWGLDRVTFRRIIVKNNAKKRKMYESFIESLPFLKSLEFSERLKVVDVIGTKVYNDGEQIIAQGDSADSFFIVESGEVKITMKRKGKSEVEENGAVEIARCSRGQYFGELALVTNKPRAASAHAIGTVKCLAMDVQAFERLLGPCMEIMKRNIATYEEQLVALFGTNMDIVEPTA
TMEM16A act: activators or potentiators of mouse TMEM16A chloride channel | Q8BHY3 | HEK293 TMEM16A/YFP-H148Q/I152L, iodide quench fluorescence; active compounds read low | B-score at 10 µM | hit rate 0.3% among 340,000 | AID 623877;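 active means fluorescence-ratio B-score plate-corrected deviation score at least 3 library SD below zero, with starting fluorescence score within 5 deviations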;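 further: channel opened by trigger with iodide after compound preincubation; score built on the fluorescence ratio of max minus min over baseline; more negative score means more quench and so TMEM16A activation or potentiation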
ANO1 block: inhibitors of mouse TMEM16A calcium-activated chloride channel | hit rate 1.2% among 310,000 | normalized B-score (activity score, 25-100; higher = stronger inhibition) at 10 µM | AID 588511 | Q8BHY3 | HEK293 TMEM16A/YFP iodide influx fluorescence, ionomycin;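 active means ratio plate-corrected score three or more library SD toward inhibition, starting fluorescence score within five deviations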;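 further: score derived from kinetic fluorescence span divided by baseline fluorescence per well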
CHT inh: inhibits the human high affinity choline transporter; Q9GZV3; hit rate 0.86% among 310,000; B-score at 10 µM; CHT-expressing cells, membrane potential dye, choline response; active compounds read low; AID 488975;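 active means B-score over 3 SD under the library average, and starting fluorescence ratio not unusually high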;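 further: choline stimulus applied at its EC90 after an EC20 pre-addition; B-score computed on integrated fluorescence ratio after choline addition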
PKA-R1A activ: activators of PKA-R1A complex; hit rate 0.083% among 340,000; PKA-R1A dissociation, Cy5-IP20 fluorescence polarization; scaled: DMSO 0%, 113 µM cGMP 100%; activation, % at 11.4 µM;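 active means percent activation above the mean of all tested compounds plus 3 SD, cut at about 19% in these data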;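 further: higher means more PKAc released from R1A so a rise in polarization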
CHT act confirm: confirmation of human choline transporter (CHT) activators; shares compounds with CHT allo act; CHT-expressing cells, membrane potential dye fluorescence (FDSS); % of choline EC20–EC90 response window; HEK293 expressing CHT LV-AA mutant; choline added at its EC20; activation, % at 10 µM; hit rate 91% among 2,500;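 active means primary screen active, with duplicate mean activation above negative control mean plus 3 SD, cut at about 11% in these data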
HEK293 MP dye: CHT activator counter-screen hit in parental HEK293 cells | shares compounds with CHT allo act | membrane potential dye fluorescence (FDSS); measured after EC20 choline addition | ratio readout change at 10 µM, hits read low | hit rate 62% among 2,500 | AID 623908;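 active means duplicate-averaged ratio beyond 3 SD from buffer wells, up or down, though filed actives are nearly all decreases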
* hit, by the source's call; i = inactive; . = no result given. This is a sample that favours compounds with a hit; in the whole collection about 2.5% have one here.

SMILES	CHT allo act	PKA-R2B activ	TMEM16A act	ANO1 block	CHT inh	PKA-R1A activ	CHT act confirm	HEK293 MP dye
CN1CCCCc2c1nc1ccccc1c2N (tested in a mixture with another compound)	8.6*	10	i	i	i	0	23*	-48*
O=C1N=C(O)CN1/N=C/c1ccc(-c2ccc([N+](=O)[O-])cc2)o1	7.6*	6	i	i	i	-5	32*	-32*
CCCCn1c(=N)n(CCOc2ccc(C)cc2)c2ccccc21	9.7*	2	i	i	i	0	25*	i
O=C(Nc1ccc(S(=O)(=O)Nc2nccs2)cc1)c1nn(-c2ccc(F)cc2)ccc1=O	6.3*	-7	i	i	i	3	37*	-36*
COc1ccc(N(C)C(=O)Cc2c(C(=O)O)[nH]c3ccccc23)cc1	i	-8	i	i	i	-4	.	.
O=C(NCc1cccc(C(F)(F)F)c1)c1cc(Cl)cc(Cl)c1	i	-9	i	i	i	-3	.	.
CCc1ccc(CN(C)C(=O)CCc2nc3ccccc3n(-c3ccc(OC)cc3)c2=O)cc1	i	-2	i	100*	i	-2	26*	i
COc1ccc(F)cc1C(=O)C1CCCN(Cc2cccn2-c2ccccn2)C1 (configuration not stated)	16*	-4	i	i	i	-8	58*	i
COc1ccc2c(c1)c(C)cc[n+]2Cc1ccccc1	6.7*	8	i	i	i	-3	74*	-67*
O=C(Nc1c(F)cccc1F)c1ccc2c(c1)CCN2S(=O)(=O)c1ccccc1	i	-14	i	i	i	-6	.	.
O=[N+]([O-])c1ccc(OC/C=C2\Oc3ccc([N+](=O)[O-])cc3C2N2CCOCC2)cc1 (configuration not stated)	7.5*	-2	i	i	i	-13	30*	i
CCN(CC)C(=O)C1=C(C)N(CCCOC)C(=O)C(CC(=O)NCCN2CCOCC2)C1 (configuration not stated)	.	1	.	.	.	-6	.	.
Cc1nc(N(C)Cc2ccccc2)c2c(C)c(C)sc2n1	i	5	i	i	i	-9	26*	i
O=C(N/N=C/c1cn(-c2ccccc2)nc1-c1cc2ccccc2o1)c1cccnc1	i	0	i	i	i	-12	.	.
COc1ccc(C(=O)NCc2cnn(C)c2)cc1OC1CCN(C(C)C)CC1	.	7	i	i	.	4	.	.
CN(C)c1cc(NC(=O)CN2CCOCC2)c2ccccc2n1	6.7*	6	i	i	i	3	33*	-45*
COC(=O)Nc1ccc(S(=O)(=O)N2CCC(C(=O)N3CCCC(C)C3)CC2)cc1 (configuration not stated)	i	6	i	i	i	-10	.	.
CCCCN(C)CCNS(=O)(=O)c1ccc2c(c1)n(C)c(=O)c(=O)n2C	17*	1	i	i	i	-6	76*	-84*
CCCn1c2ccccc2c2cnn(CC(=O)N(CC)CC)c(=O)c21	i	-2	i	i	i	-3	.	.
CCCCCN1C=CC=C/C1=C\C=C(C#N)C#N	i	.	i	i	i	.	.	.
Cc1cccc(C(=O)Nc2scc(-c3ccc(Br)cc3)c2C(=O)O)c1	i	-3	i	i	i	-5	.	.
COc1ccccc1N=C(C)C1=C(O)CC(c2ccccc2)CC1=O (configuration not stated)	9.7*	-6	i	i	i	-4	56*	i
Cc1cc(C)c(C#N)c(SCS(=O)Cc2ccc(Cl)cc2)n1 (configuration not stated)	i	-4	i	i	i	-9	.	.
Cc1ccc(Nc2nc(CSc3n[nH]c(N)n3)cs2)cc1	i	-1	i	i	i	-12	.	.
O=C(NC1CCOC1=O)c1ccccc1 (configuration not stated)	.	-7	i	.	.	-1	.	.
SMILES	CHT allo act	PKA-R2B activ	TMEM16A act	ANO1 block	CHT inh	PKA-R1A activ	CHT act confirm	HEK293 MP dye
Cn1c(=O)c2c(nc(N/N=C/c3cccnc3)n2Cc2ccccc2)n(C)c1=O	i	6	i	i	i	6	.	.
Cn1c(=O)n(C)c2cc([N+](=O)[O-])c(N3CCN(C(=O)c4cccc(F)c4)CC3)cc21	i	2	i	i	i	2	26*	-39*
CCOC(=O)C1(Cc2ccccc2)CCN(CC2CC=CCC2)CC1 (configuration not stated)	i	7	i	i	i	-5	2	i
CN(C)c1cc(NC(=O)CNC(C)(C)C)c2ccccc2n1	i	2	i	i	i	-6	26*	-55*
COc1cccc(C(=O)NCC(c2cccs2)N2CCc3ccccc32)c1 (configuration not stated)	6.4*	-4	i	i	i	1	25*	i
N#C/C(=C\c1c(N2CCCCC2)nc2ccccn2c1=O)C(=O)NC1CCS(=O)(=O)C1 (configuration not stated)	13*	-7	i	i	i	1	0	-62*
Cc1ccc(-c2nc(C#N)c(NCC3CCCO3)o2)cc1 (configuration not stated)	i	1	i	i	i	10	.	.
CN1CCN(S(=O)(=O)c2ccc3c4c(cccc24)C(=O)N3)CC1	10*	12	i	i	i	-4	84*	-85*
CC(=O)N/N=C/c1cc(C(C)(C)C)cc(/C=N/NC(C)=O)c1O	8.4*	.	i	i	i	.	64*	-50*
COc1ccc(NC(=O)C2=CC=CN3CCS(=O)(=O)N=C23)c(OC)c1	.	6	i	.	.	-6	.	.
CNc1ccccc(-c2ccc3cc4c(cc3n2)OCO4)c1=O	i	-7	i	i	i	-8	.	.
COc1ccc2nc(NC3=NCCC3)sc2c1	6.5*	2	i	i	i	1	54*	-45*
O=C(N/N=C/c1ccc(N2CCOCC2)s1)c1ccccc1Br	i	-6	i	i	i	1	.	.
CCN1/C(=C/c2ccc3cccc(C)c3[n+]2CC)Sc2ccccc21	i	-8	i	i	i	-1	12*	i
COc1ccc(C(C(=O)NC2CCCC2)N(Cc2ccccc2)C(=O)c2nsc(Cl)c2Cl)cc1 (configuration not stated)	i	-5	i	i	i	0	.	.
CC(C)(C)c1ccc(S(=O)(=O)NNC(=O)c2cc3ccccc3[nH]2)cc1	i	-7	i	i	i	-2	.	.
